Screening results deposited in PubChem BioAssay by National Center for Advancing Translational Sciences (NCATS).
Hits are enriched below; roughly 18% of the tested compounds scored in any of these assays.
CtBP-E1A blk: blocks the CtBP interaction with E1A; activity change, % (test concentration not listed); AlphaScreen GST-E1A/His-CtBP binding, 1536-well; active compounds read low; hit rate 0.49% among 340,000; in the data active means activity change below about -65%; inconclusive means mostly about -30% to -63%
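Steps: dispense buffer (Tris pH 8.0, NaCl 300 mM, TCEP 1 mM, BSA, Tween 20); add 5X protein mix (GST-E1A, His-CtBP, 125 nM each); pin 23 nL compound; 2 h at 37 °C, dark; add 5X beads (50 ug/mL); 1 h; read.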
IL1B secr inh: inflammasome signaling inhibition, IL-1 beta readout | THP-1 LPS/ATP IL-1B secretion, AlphaLISA, 16 h; active compounds read low | activity change, % at 57.5 µM | hit rate 4.7% among 360,000 | AID 743279; in the data active means activity change below about -50%; inconclusive means mostly about -30% to -49%
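Secreted IL-1B measured by AlphaLISA bead assay after 16 h compound exposure of THP-1 cells; compounds (final up to 57.5 uM) added 1 h before LPS (250 ng/mL) and ATP (1.25 mM) stimulation; lower signal means less secretion.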
TDP1 cell noCPT: qHTS for Inhibitors of human tyrosyl-DNA phosphodiesterase 1 (TDP1): qHTS in cells in absence of CPT. DT40 Tdp1-/- hTDP1 cells, no CPT, ATP luminescence, 48 h. Potency, µM (titrated, usually from 46.2 µM), for the others: at the top dose activity change, negative = growth inhibition, hits mostly inhibitors. hit rate 15% among 420,000. AID 686978, 2013; further: potency means the concentration at half of the fitted maximal effect; nearly all actives have a fitted effect of over 55% in size
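Camptothecin absent (DMSO only). Human TDP1-complemented DT40 knockout cells, 400 cells/well, 37 °C for minimum 48 hr; ATP measured via CellTiter-Glo, 30 min dark incubation, luminescence.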
TDP1 inh: TDP1 (human) enzyme inhibition | recombinant TDP1, AlphaScreen DNA substrate cleavage | Potency, µM (titrated, usually from 130 µM), for inactives: at the top dose activity change, negative = inhibition, usual class: inhibitors | hit rate 0.28% among 350,000; further: potency means the concentration at half of the fitted maximal effect; nearly all actives have a fitted effect of over 40% in size
Target sequence (Q9NUW8 whole entry, looked up): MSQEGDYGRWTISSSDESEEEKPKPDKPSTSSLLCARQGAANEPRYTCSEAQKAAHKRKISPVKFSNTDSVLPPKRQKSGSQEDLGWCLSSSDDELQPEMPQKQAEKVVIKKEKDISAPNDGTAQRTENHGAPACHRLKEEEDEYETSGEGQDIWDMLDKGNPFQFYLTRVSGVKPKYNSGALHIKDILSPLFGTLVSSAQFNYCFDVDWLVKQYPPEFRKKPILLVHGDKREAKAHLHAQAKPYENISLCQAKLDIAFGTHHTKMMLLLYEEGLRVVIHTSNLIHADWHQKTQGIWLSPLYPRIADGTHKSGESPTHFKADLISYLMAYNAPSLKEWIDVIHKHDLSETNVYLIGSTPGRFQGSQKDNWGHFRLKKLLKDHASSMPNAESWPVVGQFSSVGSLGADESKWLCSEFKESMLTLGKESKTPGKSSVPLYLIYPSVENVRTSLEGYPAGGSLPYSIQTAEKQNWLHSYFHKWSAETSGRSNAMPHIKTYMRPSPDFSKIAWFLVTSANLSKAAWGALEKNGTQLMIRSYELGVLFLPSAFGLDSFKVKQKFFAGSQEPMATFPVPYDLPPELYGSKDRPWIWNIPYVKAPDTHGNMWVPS
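Recombinant E. coli-expressed Tdp1 (1 nM) preincubated with compound 15 min at RT, then 5'-biotin/3'-phosphotyrosine-FITC DNA substrate (15 nM) added for 5 min. AlphaScreen beads (10 ug/ml) added, 10 min RT; tyrosine-FITC cleavage read as signal loss.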
TDP1 cell CPT: DT40-hTDP1 cell growth loss with CPT; chicken DT40 Tdp1-/-;hTDP1 cells + 20 nM CPT, ATP luminescence, 48 h; Potency, µM (top dose mostly 46.2 µM), without a hit: top-dose activity change, negative = growth inhibition, most hits filed as inhibitors; hit rate 12% among 420,000; further: potency means the concentration at half of the fitted maximal effect; nearly all actives have a fitted effect of over 55% in size
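Cell growth measured by CellTiter-Glo luminescence after a minimum 48 h, 37 C compound exposure with 20 nM CPT in Tdp1-knockout DT40 cells stably expressing hTDP1, seeded 400/well; qHTS titration format.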
Six1-Eya2 inh: Six1/Eya2 interaction inhibition | Q15475+O00167 | AlphaScreen GST-Six1/His-Eya2 binding, biochemical; active compounds read low | activity change, % (concentration not given with the values) | hit rate 0.56% among 360,000 | AID 651725; in the data active means activity change below about -65%; inconclusive means mostly about -30% to -63%
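Homogeneous AlphaScreen proximity assay pairing GST-Six1 with His-tagged Eya2 (added as 5X mix: 250 nM and 500 nM) in 50 mM Tris pH 8.0, 300 mM NaCl, 1 mM TCEP. Glutathione donor and nickel acceptor beads; 1 h, 37 °C, dark.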
* hit, by the source's call; i = inactive; ? = inconclusive; · = not tested or not shown; ! = not active in a repeat; [ ] = another dose, or the depositor's remark. Unless noted, the call rests on the fitted dose curve; in most records, active means well fitted curve in the direction sought with a large enough effect; inconclusive means small, poorly fitted or top-dose-only effect, or another doubt; inactive means no such curve, though single readings can be large; an effect the other way counts as inactive or inconclusive. On the % scale 0 is the no-effect control and ±100 the full control effect.

SMILES	CtBP-E1A blk	IL1B secr inh	TDP1 cell noCPT	TDP1 inh	TDP1 cell CPT	Six1-Eya2 inh
COc1ccc(C(=O)NC2CCCc3c2cnn3-c2ccc(C)c(C)c2)c(OC)c1OC (stereo not given)	-9	43	?	-4%	?	-7
CC(=O)c1cccc(NC2c3ccccc3C(=O)N2Cc2ccc3c(c2)OCO3)c1 (stereo not given)	-8	-10	21µM*	8%	?	-2
O=C(c1ccccc1)N1CCCCC1	0	16	1%	·	-5%	4
COC/C=C/C1=CC2=CC(=O)C(C)(OC(=O)c3cnc4ccccc4n3)C(=O)C2=CN1c1ccccc1 (stereo not given)	1	21	16µM*	4%[21 µM]	?	-12
COc1ccc(Cl)cc1S(=O)(=O)N1CCCC(C(=O)NCCc2ccccc2)C1 (stereo not given)	-1	-8	?	4%	?	2
CC(=O)C(Sc1nc(-c2ccccc2Cl)nc2c1c(=O)n(C)c(=O)n2C)C(=O)N(C)C (stereo not given)	·	·	?	5%	?	·
COC(=O)c1ccc2nc(-c3ccco3)c(Cc3ccc(C)cc3)n2c1	1	33	?	·	-98%	-9
CCCOC(=O)c1ccc(NC(=O)CSC2=Nc3ccccc3C3CC=NN23)cc1 (stereo not given)	7	45	?	1%	23µM*	-3
COc1cccc(CN(C(=O)c2cccc(OC)c2)C2CCS(=O)(=O)C2)c1 (stereo not given)	3	13	14%	4%	-10%	1
CC(C)c1ccc(NC2CCCN(C(=O)c3ccccc3-c3ncc[nH]3)C2)cc1 (stereo not given)	-9	9	?	11%	?	-4
CCOCCCn1c(SCC(=O)NC2CCCCC2)nc2ccccc2c1=O	4	3	?	·	?	4
COc1ccc2c(Sc3ccccc3)c(C(=O)N3CCC(C)CC3)[nH]c2c1	·	·	?	6%	21µM*	·
C=CCN1C=C2C(=O)C(C)(OC(=O)c3cccs3)C(=O)C=C2C=C1CCCC(=O)OC (stereo not given)	-3	48	-4%	7%[21 µM]	-2%	-1
CCc1nc2ccc(C(=O)N(C)CCCN(C)C)cn2c1N(CC)CCOC	9	6	8%	·	18%	3
O=C(NCC(c1ccco1)N1CCc2ccccc21)c1ccccc1F (stereo not given)	-3	-16	?	2%[0.505 µM]	-30%	-22
CN(CCOc1ccc(Cl)cc1)C(=O)CN1C(=O)NC2(CCCC2)C1=O	8	-3	?	-6%[0.505 µM]	?	3
COc1ccc(C2(CNC(C)=O)CCOCC2)cc1OC	-3	18	3%	2%	2%	11
O=C(CSCc1nc2ccccc2[nH]1)N1CCN(c2cccc(Cl)c2)CC1	-21	?	?	8%	23µM*	-14
Cc1cc(NC(=O)C(C)SCC(=O)N(C)Cc2c(F)cccc2Cl)no1 (stereo not given)	8	9	?	1%	?	1
CCOC(=O)c1ccn(-c2nc(-c3cccc(OC)c3)cc(C(F)(F)F)n2)n1	·	·	21µM*	-2%	15µM*	·
COc1ccc(Cl)cc1NC(=O)c1c(NCc2sccc2C)sc2c1CCCC2	·	·	21µM*	7%	?	·
COc1ccc(-c2nnc3ccc(SCC(=O)N4CCOCC4)nn23)cc1	0	-3	-21%	2%	-26%	1
CCCCCCSc1cccc(-c2nc3ccc(C)cn3c2NCc2ccccc2)c1	·	-61*	21µM*	0%	23µM*	8
Cc1ccc(NC(=O)N2CC3CCCN3c3ccccc32)cc1Cl (stereo not given)	·	·	16µM*	13%	?	·
CCc1c(C)nc2cc(-c3ccccc3)[nH]n2c1=O	-30	-9	12µM*	·	8.2µM*	-24
SMILES	CtBP-E1A blk	IL1B secr inh	TDP1 cell noCPT	TDP1 inh	TDP1 cell CPT	Six1-Eya2 inh
Cc1c(Cl)cccc1Nc1nc2ccc(C(=O)c3ccccc3)cc2n2cnnc12	·	·	23µM*	-3%	?	·
O=C(CCc1nnc(C2CCCCC2)o1)N1CCC(Oc2cccnc2)CC1	8	-1	-13%	2%	-6%	-2
COc1ccc(CC2(CO)CCN(Cc3cnn(-c4ccccc4OC)c3)CC2)cc1	-8	-9	10µM*	0%	?	-21
O=C(N1CCCC1)C12CC3CCC(CC(C3)C1)C2	9	-3	?	2%	-20%	8
O=C(CCN1C(=O)/C(=C\c2ccccc2)SC1=S)N1CCOCC1	-14	-63*	10µM*	·	8.2µM*	-3
Nc1c(S(=O)(=O)c2cccs2)c2nc3ccccc3nc2n1CCc1ccccc1	·	·	·	-4%	·	·
Cn1c(N/N=C/c2cc3ccccc3nc2Cl)nc2ccccc21	-2	11	2.6µM*	5%	3.3µM*	0
N#Cc1cccnc1N1CCN(C(=O)c2ccc3c(c2)S(=O)(=O)c2ccccc2C3=O)CC1	?	?	?	·	26µM*	-14
Cc1cnc(NC(=O)c2ccc(F)c(S(=O)(=O)N3CCOCC3)c2)s1	14	10	?	3%	?	-5
COc1ccc(/C=N/Nc2ncc(C(F)(F)F)cc2Cl)cc1OC	-10	-12	?	0%	?	8
CCOC(=O)Nc1ccc(NCc2ccc(F)cc2)nc1N	?	-15	16µM*!	17%[56.1 µM]	?	0
